The text below walks through data of PubChem BioAssay (NCI).

Each structure is given as a SMILES string. Where “and” joins values, the source holds several entries; their conditions need not be identical. Equal values may be shown once. Compounds without any hit were thinned out: in the full panel of roughly 79,000, 15% have a hit. Values without a mark were called inactive. Calls of active or inactive are those of the source. Rule as the data show it: active = growth inhibition above about 70%; inactive = the rest.

A short description of assay [1]: NCI Yeast Anticancer Drug Screen. Data for the rad50 strain (AID 155).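 Also: 0% = growth of vehicle-only cultures of the same strain.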 The note with it: S. cerevisiae rad50 strain growth inhibition, active compounds read high. Summed up: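 Cells are treated with compound, grown, and their growth is then scored against vehicle-only cultures of the same repair-deficient yeast strain.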
A short description of assay [2]: NCI Yeast Anticancer Drug Screen. Data for the sgs1 mgt1 strain (AID 161).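 Also: 0% = growth of cultures given vehicle only.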 As to conditions: S. cerevisiae sgs1 mgt1 strain, active compounds read high. In outline: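 Compounds are added to genetically altered yeast, and growth is compared with cultures given vehicle alone to give percent inhibition.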
The nature of assay [3]: NCI Yeast Anticancer Drug Screen. Data for the cln2 rad14 strain (AID 165).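 Also: 0% = growth equal to vehicle treated cultures.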 The note with it: S. cerevisiae cln2 rad14 strain, active compounds read high. Summed up:
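Relative to vehicle controls, growth inhibition of compound-treated cln2 rad14 yeast was recorded.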

The nature of assay [4]: NCI Yeast Anticancer Drug Screen. Data for the bub3 strain (AID 167). The note with it: S. cerevisiae bub3 mutant strain, active compounds read high. Summed up:
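Part of a panel of yeast mutants defective in DNA damage repair or cell cycle regulation. Each strain is grown with compound, and inhibition is calculated relative to solvent-treated cultures.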

Assay [5] is described as follows: NCI Yeast Anticancer Drug Screen. Data for the mlh1 rad18 strain (AID 175). The note with it: S. cerevisiae mlh1 rad18 strain growth inhibition, active compounds read high. Summed up: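 Test agents were incubated with a yeast strain of defined genotype (DNA damage repair defect). Inhibition of growth was derived by comparison with vehicle-exposed cultures.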
Assay [6] can be described thus: NCI Yeast Anticancer Drug Screen. Data for the mec2-1 strain (AID 157). As to conditions: S. cerevisiae mec2-1 strain, active compounds read high. In outline:
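Readout is yeast growth inhibition, normalised to vehicle-treated controls, in the mec2-1 strain exposed to compound.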

Setting [7] is: at 5.0 µM (retest, dose inferred, filed as 0.5).
Where [8] appears, read: at 50.0 µM (retest, dose inferred, filed as 5.0).

Take `Cc1nn(C(=O)c2ccccc2O)c2c1C(c1ccc3ccccc3c1O)SC(N)=N2` (stereo unspecified): the growth inhibition in assay [1] (setting [7]) is 8%; in assay [1] (setting [8]), 97% (active); in assay [1] (at 50.0 µM), 97.1% (active); in assay [2] (setting [7]), -4%; in assay [2] (setting [8]), 96% (active); in assay [2] (at 50.0 µM), 96.8% (active). The growth inhibition was -9% in assay [3] (setting [7]); 59% in assay [3] (setting [8]); 92.1% (active) in assay [3] (at 50.0 µM); -13% in assay [4] (setting [7]); 97% (active) in assay [4] (setting [8]); 97.8% (active) in assay [4] (at 50.0 µM). For the same compound, the growth inhibition is 9% in assay [5] (setting [7]), 98% (active) in assay [5] (setting [8]) and 97.7% (active) in assay [5] (at 50.0 µM).
As to `CC(=O)N(C(C)=O)C1=C2c3ccccc3N(S(=O)(=O)c3ccccc3)C2n2c(=O)n(-c3ccccc3)c(=O)n2C1` (stereo unspecified), the growth inhibition in assay [1] (setting [7]) was 11%; in assay [1] (setting [8]), 64%; in assay [1] (at 50.0 µM), 69.9%; in assay [2] (setting [7]), -1%; in assay [2] (setting [8]), 66%; in assay [2] (at 50.0 µM), 75.7% (active). For the same compound, the growth inhibition in assay [3] (setting [7]) was -26%; in assay [3] (setting [8]) it was 61%; in assay [3] (at 50.0 µM), 63.7%; in assay [4] (setting [7]), 0%; in assay [4] (setting [8]), 56%; in assay [4] (at 50.0 µM), 58.6%. Also, the growth inhibition in assay [5] (setting [7]) was -10%; in assay [5] (setting [8]), 35%; in assay [5] (at 50.0 µM) it was 55.7%.
As for `O=C(CC(C(=O)O)C(c1ccccc1)[N+](=O)[O-])c1ccccc1` (stereo unspecified), the growth inhibition in assay [1] (at 50.0 µM) was -4.1% and 6.9% and 6.55%; in assay [6] (at 50.0 µM) it was -5.4% and -10.8% and 16.7%; in assay [2] (at 50.0 µM), 4.4% and 6.3% and -17.4%; in assay [3] (at 50.0 µM) it was -67.8% and 15.6% and -18.9%; in assay [4] (at 50.0 µM), -9.65% and 9.1% and 5.6%; in assay [5] (at 50.0 µM), -2.55% and 22.1% and 32.6%.
`S=c1c2ccccc2[nH]c2ccccc12`: the growth inhibition in assay [6] (setting [7]) was -6%; in assay [6] (setting [8]), 62%; in assay [6] (at 50.0 µM), 63%; in assay [2] (setting [7]) it was -2%; in assay [2] (setting [8]), 83% (active); in assay [2] (at 50.0 µM), 60.6%. Besides, the growth inhibition is -7% in assay [3] (setting [7]); 46% in assay [3] (setting [8]); 75.3% (active) in assay [3] (at 50.0 µM); 8% in assay [4] (setting [7]); 33% in assay [4] (setting [8]); 88.8% (active) in assay [4] (at 50.0 µM). Moreover, the results for the growth inhibition in assay [5] (setting [7]), in assay [5] (setting [8]) and in assay [5] (at 50.0 µM) were -5%, 88% (active) and 85.5% (active), respectively.
As to `CN1C(=S)C(=N)OC1c1ccccc1F` (stereo unspecified), the growth inhibition in assay [6] (setting [7]) was 16%; in assay [6] (setting [8]) it was 97% (active); in assay [6] (at 50.0 µM) it was 75.3% (active); in assay [2] (setting [7]), 7%; in assay [2] (setting [8]), 98% (active); in assay [2] (at 50.0 µM), 85.6% (active). The growth inhibition in assay [3] (setting [7]) was -2%; in assay [3] (setting [8]) it was 82% (active); in assay [3] (at 50.0 µM), 33.4%; in assay [4] (setting [7]), 10%; in assay [4] (setting [8]), 99% (active); in assay [4] (at 50.0 µM) it was 89.2% (active). The growth inhibition in assay [5] (setting [7]) is -13%; in assay [5] (setting [8]) it was 96% (active); in assay [5] (at 50.0 µM), 84.8% (active).
Consider `CN1c2ccccc2Sc2c1n[nH]c2-c1ccccc1`, for which the growth inhibition in assay [1] (setting [7]) is -1%; in assay [1] (setting [8]) it was 64%; in assay [6] (setting [7]), -3%; in assay [6] (setting [8]) it was 79% (active); in assay [6] (at 50.0 µM), 96.1% (active); in assay [2] (setting [7]), 0%. The growth inhibition in assay [2] (setting [8]) is 79% (active); in assay [2] (at 50.0 µM), 98.8% (active); in assay [3] (setting [7]), 2%; in assay [3] (setting [8]), 68%; in assay [3] (at 50.0 µM), 98% (active); in assay [4] (setting [7]), -1%. Further, the growth inhibition was 95% (active) in assay [4] (setting [8]); 99% (active) in assay [4] (at 50.0 µM); -4% in assay [5] (setting [7]); 91% (active) in assay [5] (setting [8]); 98.8% (active) in assay [5] (at 50.0 µM).
For the compound `OCC(O)C(O)C(O)CO` (stereo unspecified), the growth inhibition was -5.35% and 10.4% and 7.75% in assay [1] (at 50.0 µM); -8.1% and 4.3% and 14% in assay [6] (at 50.0 µM); -16% and 7.05% and 14.4% in assay [2] (at 50.0 µM); 4.25% and 2.85% and 13.9% in assay [3] (at 50.0 µM); -45.7% and -5.45% and 0.05% in assay [4] (at 50.0 µM); -8.35% and -4.45% and 10% in assay [5] (at 50.0 µM).
On to `O=C(N/C(=C\c1cccc([N+](=O)[O-])c1)c1nc2ccccc2s1)c1ccccc1`, for which the growth inhibition is 36% in assay [1] (setting [7]); 98% (active) in assay [1] (setting [8]); 98.5% (active) in assay [1] (at 50.0 µM); 55% in assay [2] (setting [7]); 98% (active) in assay [2] (setting [8]); 98.9% (active) in assay [2] (at 50.0 µM). The growth inhibition in assay [3] (setting [7]) is 12%; in assay [3] (setting [8]), 98% (active); in assay [3] (at 50.0 µM), 98.1% (active); in assay [4] (setting [7]), 40%; in assay [4] (setting [8]), 98% (active); in assay [4] (at 50.0 µM), 97.8% (active). Moreover, the growth inhibition was 29% in assay [5] (setting [7]), 98% (active) in assay [5] (setting [8]) and 98.2% (active) in assay [5] (at 50.0 µM).
On to `O=C1NC(=O)/C(=C/c2ccc(S(=O)(=O)N/N=C\C(O)C(O)C(O)C(O)CO)cc2)N1` (stereo unspecified), for which the growth inhibition in assay [1] (at 50.0 µM) was 3.55% and -20.8% and 1.5%; in assay [6] (at 50.0 µM) it was -3.7% and 38.8% and 12.5%; in assay [2] (at 50.0 µM), -19.6% and 19.2% and -13.3%; in assay [3] (at 50.0 µM) it was 2.3% and 4.95% and 8.9%; in assay [4] (at 50.0 µM), -17.4% and -6.2% and 3.65%; in assay [5] (at 50.0 µM), 15.4% and 28.7% and 13.4%.
For `COc1cc(/C=C2\CCOC2=O)ccc1O`, the growth inhibition in assay [1] (at 50.0 µM) was 1% and -1.15% and 3.7%; in assay [6] (at 50.0 µM), -1.45% and 31.7% and 1.8%; in assay [2] (at 50.0 µM), -7.55% and 1.8% and -18.2%; in assay [3] (at 50.0 µM), -9.15% and 14.1% and -3.85%; in assay [4] (at 50.0 µM), 3.6% and 13.2% and 9.3%; in assay [5] (at 50.0 µM), -5.35% and -1.3% and -13.3%.
